Screens (PubChem BioAssay)
The sample as a whole holds a higher share of hits than the screen did.
RMI FANCM FP – inhibitors of human RMI core complex binding to FANCM MM2 | Fluorescence polarization, RMI core complex with F-MM2 peptide; hits give low values | FP signal (polarization) at 33 µM | 70,000 compounds, 0.58% hits | AID 1159607; in the data active = FP signal below about 40
Each line names hits and unclear results; the compound was inactive in the other large screens; ! = a repeat was not active.

N/C(=N\OC(=O)Nc1cccc(C(F)(F)F)c1)c1ccno1	none
COc1cc(OC)cc(C(=O)NCC(c2ccsc2)N2CCCC2)c1 (stereo not drawn)	RMI FANCM FP 9
Cc1cc(NC(=O)C(=O)c2c[nH]c3ccccc23)n(-c2nc3c(c(=O)[nH]2)CCC3)n1	none
Cc1occc1-c1nc2s/c(=C\c3ccc(-c4cccc(C(F)(F)F)c4)o3)c(=O)n2n1	RMI FANCM FP 16
COc1ccc(-c2cc(-c3ccc(C)c(C)c3)nc3sc(C(=O)Nc4nsc(-c5ccc(Cl)cc5)n4)c(N)c23)cc1	none
COc1cccc(CNC(=O)CSc2ccc(NC(=O)C(C)C)nn2)c1	none
CC(C)(CCOC(=O)c1ccc([N+](=O)[O-])o1)Nc1ccc(C(F)(F)F)cc1[N+](=O)[O-]	RMI FANCM FP 40
CCOC(=O)c1nn(-c2ccc(OC)cc2)c(=O)c2c(NC(=O)c3c(OCC)ccc4ccccc34)scc12	none
COc1ccc(N2C(=O)C3ON(c4ccc(Br)cc4)C(c4cccnc4)C3C2=O)cc1 (stereo not drawn)	none
O/N=C\c1ccoc1	none
COc1ccc(N2CC(NC(=O)NN3CCOCC3)CC2=O)cc1 (stereo not drawn)	none
O=C(NCCN1CCN(c2ccccc2F)CC1)C(=O)Nc1ccc2c(c1)OCO2	none
Oc1ccccc1/C=N\Nc1nc(-c2ccc(Cl)c(Cl)c2)cs1	none
CC(=O)N1CCc2ccc(NS(=O)(=O)Cc3ccccc3F)cc2C1	none
COc1cc(OC)cc(C(=O)NCC(c2cccc3ccccc23)N(C)C)c1 (stereo not drawn)	RMI FANCM FP 54
Cc1cc(NC(=O)c2cc(=O)c3ccccc3o2)n(-c2nc3c(c(=O)[nH]2)CCC3)n1	RMI FANCM FP 9
Cc1cc(SCC(N)=O)nc2ccccc12	none
CCCN(C(=O)C(=O)c1c(C)n(C)c2ccccc12)c1ccc(F)cc1	none
Cc1csc(NS(=O)(=O)c2ccc(Cl)cc2)c1-c1nc2ccccc2s1	none
O=C(Nc1cccc(C(F)(F)F)c1)c1ccc([N+](=O)[O-])o1	none
NC(=O)C1CCN(C(=O)CCc2nc3sc4c(c3c(=O)[nH]2)CCCCC4)CC1	none
CCSc1nnc(NC(=O)CC2CSc3nc(C(C)C)cc(=O)n32)s1 (stereo not drawn)	none
NC(=O)c1ccc[n+](CC(=O)c2ccc(Cl)c(Cl)c2)c1	none
Cc1nc(-c2ccccc2)sc1C(=O)NCCNC(=O)c1ccc(NC(=O)C2CC2)cc1	none
CCN(CC)S(=O)(=O)c1ccc(C(=O)N=c2sc3cc4c(cc3n2C)OCCO4)cc1	none
Cc1ccc(C)c(S(=O)(=O)N2C(=S)NC(=O)C2Cc2ccccc2)c1 (stereo not drawn)	none
NC[C@H]1O[C@H](OC2[C@@H](N)C[C@@H](N)[C@H](O)[C@H]2O[C@@H]2O[C@H](CO)[C@@H](O)[C@H]2O)[C@H](N)[C@@H](O)[C@@H]1O (stereo partly drawn)	none
CCOC(=O)Cc1csc(NC(=O)CSCC(=O)O)n1	none
N#Cc1cc2ccccc2oc1=O	none
Cc1ccc(Cn2nnc3c(SCC(=O)NCc4ccco4)ncnc32)cc1	none
O=c1[nH]c2c(s1)C1c3ccccc3OCC1CS2 (stereo not drawn)	none
Cc1cc(NC(=O)C(=O)NCCN2CCN(c3ccc(F)cc3)CC2)c2ccccc2n1	none
O=C1C([N+](=O)[O-])=C(O)c2cccc3cccc1c23	RMI FANCM FP -1
O=C(CCCSc1ccc(NC(=O)c2ccco2)nn1)NCc1ccc2c(c1)OCO2	none
O=C(Cc1csc(Nc2cccc(C(F)(F)F)c2)n1)Nc1cccnc1	none
O=C(NCc1ccc(F)cc1)c1sccc1S(=O)(=O)N1CCN(c2ccccc2F)CC1	none
O=c1[nH]c(SCc2nc(-c3ccc(F)cc3)no2)nc2ccsc12	none
O=[N+]([O-])c1ccc(SCCOS(=O)(=O)c2cccc(C(F)(F)F)c2)c2nonc12	none
Cc1ccc(Nc2nc(C(N)=O)cs2)c(C)c1	none
Cc1c(C(=O)N2CCN(C3c4ccccc4-c4ccccc43)CC2)cnn1-c1ccccc1	none
COc1cccc2c1C(=O)c1c(O)c3c(c(O)c1C2=O)C[C@@](O)(C(=O)CO)C[C@@H]3O[C@H]1C[C@H](N)[C@@H](O)[C@H](C)O1	RMI FANCM FP -10
O=C(CSc1nccc(-c2cccs2)n1)c1cc(-c2ccc(Cl)c(Cl)c2)no1	RMI FANCM FP 12
O=C(CN1CCN(CCN2C(=O)c3cccc4cccc(c34)C2=O)CC1)c1ccc(F)cc1	none
COc1cn(CC(=O)Nc2cccc3ccccc23)c(CN2CCN(c3ccc(F)cc3)CC2)cc1=O	RMI FANCM FP 35
Cc1ccc(/C=c2\sc3nc(=O)c(C)nn3c2=O)o1	none
O=C(O[C@@H]1Cc2c(O)cc(O)cc2O[C@@H]1c1cc(O)c(=O)c2c(O)c(O)cc([C@H]3Oc4cc(O)cc(O)c4C[C@H]3O)c2c1)c1cc(O)c(O)c(O)c1	none
CSc1nsc(N)n1	none
COc1cc(N=Cc2ccccc2OC(=O)c2cc(OC)c(OC)c(OC)c2)c(OC)cc1Cl	RMI FANCM FP 28
CSc1ccc(-c2noc(Cn3ccn4nc(-c5cccs5)cc4c3=O)n2)cc1	none
Cc1ccc(C)c(S(=O)(=O)C(C#N)c2nc3ccccc3nc2N2CCCC2)c1 (stereo not drawn)	RMI FANCM FP 5
COc1cc(/C=N\n2c(C)nc3c(ncn3-c3ccccc3)c2=O)cc(OC)c1OC	none
O=C(Nc1ccc(-c2nc3ccccc3s2)cc1)C1CCCN1S(=O)(=O)c1cccs1 (stereo not drawn)	none
CCN1C(=O)c2cc(NS(=O)(=O)c3cccc(C)c3)ccc2Oc2ccccc21	none
NC[C@@H]1O[C@H](O[C@H]2[C@@H](O)[C@H](O[C@@H]3[C@@H](O)[C@H](N)C[C@H](N)[C@H]3OC3O[C@H](CO)[C@@H](O)[C@H](O)[C@H]3N)O[C@@H]2CO)[C@H](N)[C@@H](O)[C@@H]1O (stereo partly drawn)	RMI FANCM FP 4
CCc1ccc(C(=O)NCCCN2CCOC(c3ccccc3)C2)cc1 (stereo not drawn)	none
Cc1ccc2c(c1)C(C)(C)C1(CCCC(=O)N1)N2C (stereo not drawn)	none
Cc1[nH]c2ccccc2c1C(c1ccco1)c1c(C)[nH]c2ccccc12	none
O=C(N/N=C\c1ccc([N+](=O)[O-])cc1)c1cc(-c2ccc(Br)s2)[nH]n1	none
CCOc1cc(-c2nnc(NC(=O)c3cccc(Br)c3)o2)cc(OCC)c1OCC	none
O=c1[nH]c(O)c(C=C2C=Nc3ccccc32)c(=O)[nH]1	none
NC(=O)c1ccc[n+](CC(=O)c2ccc3c(c2)Cc2ccccc2-3)c1	none
O=C(c1ccno1)N1CCN(C2c3ccccc3-c3ccccc32)CC1	RMI FANCM FP -13!
CC(C)c1cc(=O)[nH]c(-n2nc(-c3cccs3)cc2N)n1	none
O=C(CSCCS(=O)(=O)c1ccc(Cl)cc1)Nc1ccccc1Cl	none
COc1ccc(-c2cc(-c3ccccc3)nc3sc(C(=O)Nc4nsc(-c5ccccc5)n4)c(N)c23)cc1OC	none
N=C(N)Sc1cnc2ccccc2n1	RMI FANCM FP 37
Cc1noc(C)c1S(=O)(=O)N1CCC(C(=O)O)CC1	none
O=C(Nc1cccc(C(F)(F)F)c1)OCCSc1ccc([N+](=O)[O-])c2nonc12	RMI FANCM FP 7
CSc1nc(N)cc(N)n1	none
O=C(Nc1ccc(-c2nc3cccnc3s2)cc1)c1ccco1	none
C/C=C/C(=O)Nc1cc(C)nn1-c1nc2c(c(=O)[nH]1)CCC2	none
CCOc1ccc2nc(SCc3ccccc3Cl)[nH]c2c1	none
Cc1ccc(-n2ncc(C#N)c2N)c(C)c1	none
Cc1cc(C)cc(N2C(=O)C3N=NN(c4ccc(Cl)cc4)C3C2=O)c1 (stereo not drawn)	none
Nc1nc(SCC(=O)Nc2ccc(F)cc2F)ncc1S(=O)(=O)c1cccs1	none
N#CCCN1CCN(C2=NC(=O)/C(=C\c3ccc(-c4cccc(C(F)(F)F)c4)o3)S2)CC1	none
COC(=O)c1ccccc1OC1OC(CO)C(O)C(O)C1O (stereo not drawn)	none
